These results are taken from PubChem BioAssay (NCI).

The structures appear in SMILES notation. This is part of a sample that, as a whole, favours compounds with a hit. Of some 83,000 tested, about 20% had one in any assay.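 Method: cells in 96-well plates; compound added at one concentration; 48 h incubation; percent growth measured; values under 10 scored active.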 Unmarked numbers belong to inactive results. Calls of active or inactive are those of the source.

Among the test systems are EKVX NSCLC; SN12C renal; UO-31 renal; TK-10 renal; ACHN renal; CAKI-1 renal; A498 renal; CCRF-CEM leukemia; MOLT-4 leukemia; SR leukemia.
What all share (assay): NCI-60 one-dose screen, 48 h (100 = growth as untreated, 0 = no growth, -100 = all killed)
Details in all cases: 10 µM unless noted

With `COc1ccc(C2=Nn3c(NN)nnc3SC2)cc1`, the growth with EKVX NSCLC is 118%; in the assay with SN12C renal it was 101%; with UO-31 renal, 84.5%; in the assay with TK-10 renal it was 97.5%; with ACHN renal, 103%; in the assay on CAKI-1 renal, 89.7%. Also, the growth was 84.6% in the assay with A498 renal, 95.1% with CCRF-CEM leukemia, 83% in the assay on MOLT-4 leukemia and 75.8% in the assay on SR leukemia.

Regarding `COc1cc(C=C2C(=O)N(C)C(=O)N(C)C2=O)cc(CN2CCCCC2)c1O`, the growth with EKVX NSCLC is 104%; with SN12C renal, 94%; in the assay with UO-31 renal it was 75.4%; with TK-10 renal, 103%; in the assay on ACHN renal, 95.9%; with CAKI-1 renal, 92.4%. In addition, the growth with A498 renal was 98.7%; in the assay with CCRF-CEM leukemia it was 109%; with MOLT-4 leukemia it was 98.2%; in the assay on SR leukemia, 94.4%.

Consider `O=C(/C=C/c1ccccc1)c1ccc(Nc2nc(NCCO)nc(Nc3ccc(Cl)cc3)n2)cc1`, for which the growth was 74.2% with EKVX NSCLC; 94.1% in the assay with SN12C renal; 66.7% with UO-31 renal; 98.5% in the assay on TK-10 renal; 74.1% in the assay on ACHN renal; 79.2% in the assay on CAKI-1 renal. The growth in the assay with A498 renal was 88.9%; in the assay on CCRF-CEM leukemia, 60.6%; with MOLT-4 leukemia, 74.3%; with SR leukemia, 23.1%.

In the case of `O=C(Nc1ccc(N2CCNCC2)cn1)c1[nH]ncc1Nc1ncnc2sccc12`, the growth with EKVX NSCLC is 65.8%; in the assay with SN12C renal it was 66.9%; in the assay with UO-31 renal it was 76.1%; in the assay on TK-10 renal, 87.1%; in the assay with ACHN renal, 60.2%; in the assay with CAKI-1 renal, 54.1%. The growth with A498 renal was 80.7%; in the assay with CCRF-CEM leukemia it was 5.54% (active); in the assay on MOLT-4 leukemia, 2.22% (active); in the assay with SR leukemia, -5.97% (active).

On to `Cn1cc(-c2ccc3ncc(-c4ccc(CC(=O)Nc5cc(C(C)(C)C)no5)cc4)nc3c2)cn1`, for which the growth in the assay with EKVX NSCLC is 50%; with SN12C renal, 26.8%; with UO-31 renal, 2.84% (active); with TK-10 renal it was 50.8%; in the assay with ACHN renal, 15.2%; in the assay on CAKI-1 renal, 16.6%. Also, the growth is 17.9% in the assay on A498 renal, 50.6% in the assay with CCRF-CEM leukemia, 30.7% in the assay on MOLT-4 leukemia and 16% in the assay with SR leukemia.

On to `COc1ccc(Br)c(/C=C2\SC(=Nc3ccc(O)cc3)NC2=O)c1`, for which the growth was 88.7% with EKVX NSCLC; 89.7% in the assay on SN12C renal; 49.8% in the assay on UO-31 renal; 96.4% in the assay with TK-10 renal; 89.7% with ACHN renal; 75.8% in the assay with CAKI-1 renal. The growth with A498 renal was 97.6%; in the assay with CCRF-CEM leukemia, 75%; in the assay with MOLT-4 leukemia, 85.2%; with SR leukemia, 110%.

On to `O=S1(=O)N(Cc2ccccc2)[C@@H](Cc2ccccc2)C2O[C@H]2[C@H](Cc2ccccc2)N1Cc1ccccc1` (stereo not given in full), for which the growth was 24% with EKVX NSCLC; 47.8% in the assay with SN12C renal; 68.1% in the assay with UO-31 renal; 71% in the assay on TK-10 renal; 41.2% in the assay on ACHN renal; 33.8% in the assay with CAKI-1 renal. Also, the growth with A498 renal was 65.4%; with CCRF-CEM leukemia, 29.5%; with MOLT-4 leukemia, 35.4%; in the assay on SR leukemia, 29.6%.

As to `S=C1CCCC(=S)N1`, the growth in the assay on EKVX NSCLC is 106%; in the assay with SN12C renal, 99.3%; in the assay on UO-31 renal, 87.8%; with TK-10 renal, 114%; in the assay with ACHN renal, 105%; in the assay with CAKI-1 renal it was 93%. The growth in the assay with A498 renal is 91.3%; in the assay with CCRF-CEM leukemia it was 105%; in the assay on MOLT-4 leukemia it was 107%; with SR leukemia, 114%.

In the case of `COc1ccc(/C=C2/SC(=O)N(CC(=O)N3CCN(c4cc5c(cc4F)c(=O)c(C(=O)O)cn5C4CC4)CC3)C2=O)cc1`, the growth in the assay on EKVX NSCLC was 114%; in the assay with SN12C renal, 96.5%; with UO-31 renal, 81.8%; in the assay with TK-10 renal, 117%; with ACHN renal it was 102%; in the assay on CAKI-1 renal, 92.4%. For the same compound, the growth with A498 renal is 113%; with CCRF-CEM leukemia it was 107%; with MOLT-4 leukemia, 108%; in the assay with SR leukemia it was 94.4%.

As for `COC(=O)C1(C)CCC[C@]2(C)[C@H]3C[C@H]4C(C(C)C)=C[C@]3(CC[C@@H]12)[C@H]1[C@@H]4[C@@H](OCC#CCN2CCOCC2)CC[C@@H]1OCC#CCN1CCOCC1` (stereo not given in full), the growth is 67.2% in the assay on EKVX NSCLC; 81.1% with SN12C renal; 72.9% in the assay on UO-31 renal; 98% in the assay with TK-10 renal; 92.3% in the assay with ACHN renal; 80% in the assay with CAKI-1 renal. Moreover, the growth in the assay on A498 renal is 101%; in the assay on CCRF-CEM leukemia, 72%; with MOLT-4 leukemia it was 70%; with SR leukemia, 88.3%.

Take `COc1cc(/C=C2\CN(C)C/C(=C\c3cc(CN4CCCC4)c(O)c(OC)c3)C2=O)cc(CN2CCCC2)c1O`: the growth with EKVX NSCLC was 83.9%; with SN12C renal, 53.6%; in the assay with UO-31 renal, 80.7%; in the assay on TK-10 renal, 101%; in the assay on ACHN renal, 79%; with CAKI-1 renal, 99.6%. In addition, the growth in the assay with A498 renal is 98.2%; with CCRF-CEM leukemia it was 34.1%; in the assay with MOLT-4 leukemia, 57.6%; with SR leukemia, 38.7%.

On to `CN1C(=O)N(C)C2(c3ccccc3)OC(=S)NC12c1ccccc1` (stereo not given), for which the growth was 90.8% with EKVX NSCLC; 107% in the assay with SN12C renal; 89% in the assay on UO-31 renal; 102% in the assay with TK-10 renal; 95.7% in the assay on ACHN renal; 84.7% with CAKI-1 renal. For the same compound, the growth was 105% in the assay on A498 renal, 114% with CCRF-CEM leukemia, 103% with MOLT-4 leukemia and 105% in the assay with SR leukemia.

Consider `O=c1c2cccc(F)c2sc2c(N3CCNCC3)nc3ccccc3c12`, for which the growth with EKVX NSCLC was 48.2%; in the assay on SN12C renal, 46.5%; in the assay on UO-31 renal, 23%; in the assay on TK-10 renal it was 53%; in the assay with ACHN renal, 16%; in the assay on CAKI-1 renal it was 39.4%. The growth with A498 renal is 48.5%; in the assay on CCRF-CEM leukemia it was 13.2%; in the assay on MOLT-4 leukemia it was -18.8% (active); in the assay with SR leukemia it was 3.21% (active).
